# Laboratory results from the emibetuzumab library of Makowski et al. (2022).
# The other results are listed elsewhere or left out. How many sequences the whole screen found active is unknown.
# B1: VH:VL chains; a variant is named by its letters at X, in order (parent)
# chain 1: QVQLVQSGAEVKKPGASVKVSCKASGYTFTDYXMHWVRQAPGQGLEWMGXVNPNXXXTTYNQKFEGRVTMTTDTSTSTAYMELRSLRSDDTAVYYCARXNXLDXWGQGTTVTVSS
# chain 2: DIQMTQSPSSLSASVGDRVTITCSVSSSVSSIYLHWYQQKPGKAPKLLIYSTSNLASGVPSRFSGSGSGTDFTLTISSLQPEDFATYYCQVYSGYPLTFGGGTKVEIK
# Variants of: B1
# Assay: yeast display scFab, FACS + sequencing
# Settings: with MET
# Method in brief: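 Antigen binding was called positive for sequences present in both antigen-positive samples and negative for those present only in the input. These calls came from deep sequencing, in two replicates, of round-3 sorted and input populations from a heavy-chain CDR mutant scFab yeast surface library. The library was first enriched twice magnetically on HGFR-Fc-coated Protein A beads and then by FACS, gating the top 50% antigen-positive cells after 3 h labelling at room temperature with 1 nM HGFR-Fc plus anti-Myc in PBSB with 1% milk.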
row,Variant,antigen binding call
1,DTTKGDVV,no binding
2,DEGGTSSA,no binding
3,DTTRADVD,no binding
4,DRGGDSSS,binds
5,DATGGSSS,no binding
6,DRGGDDGS,no binding
7,DTTKSSSS,no binding
8,DRTGDSSS,binds
9,DRGGDSLD,no binding
10,DKGGSDVV,no binding
11,STRGADAV,no binding
12,DKEEADGV,no binding
13,FRAGGAWV,binds
14,FRTGDAWV,binds
15,FRTGDDLV,no binding
16,FRTGDDWV,no binding
17,FRAGSAVV,binds
18,VATGDSLV,no binding
19,FRTGDSLV,binds
20,SKTKSDVV,no binding
21,SAREGSSA,no binding
22,DEARGAGD,no binding
23,FRRGGAWV,binds
24,FRTKGAWV,binds

row,Variant,antigen binding call
1,FRRGGAVV,binds
2,FATKGAWV,no binding
3,FRGRDVVV,no binding
4,AARETVGA,no binding
5,STAESDLD,no binding
6,YRGRGFAS,binds
7,YRGRGFGY,binds
8,YRGRGFGS,binds
9,YAAAAFGY,no binding
10,YAGRGFGF,no binding
11,YRGRGFGF,binds
12,YAGRSFGS,no binding
13,DAGGGAVV,no binding
14,YATGDDVA,no binding
15,DGGGNDLV,no binding
16,VATRGYLV,no binding
17,AARADDVD,no binding
18,DEGKGFGS,no binding
19,YRGKGFGS,binds
20,YRGRGVGF,binds
21,SRGKSFGS,no binding
22,YAKEGDGV,no binding
23,VGKGDDAA,no binding
24,VRTEDASF,no binding

row,Variant,antigen binding call
1,YRGRGASF,binds
2,YRGRGSSF,binds
3,YTTGSASF,no binding
4,FRTGDSAS,binds
5,FRTGDAVF,binds
6,FRTGDAVS,binds
7,FRTGDDSF,no binding
8,VTGGDSLV,no binding
9,FKTRDFAY,no binding
10,VEKEGDVY,no binding
11,DATGGASD,no binding
12,YRAGGYVF,binds
13,YRAGGYVD,binds
14,YRRGGYVD,no binding
15,AKGEDSVF,no binding
16,YRRRGYVF,binds
17,YKRRSSVF,binds
18,SEARSSSF,no binding
19,YRRRGAVF,binds
20,YRRRGSVF,binds
21,VAGGAYLY,no binding
22,DTATADWA,no binding
23,FRARGAAV,binds
24,FRRGDAAV,binds

row,Variant,antigen binding call
1,YAARGAAV,no binding
2,YRARSAAV,binds
3,YGARNAAV,no binding
4,FRAGGAAV,binds
5,DTAESSSF,no binding
6,YTGTSDGV,no binding
7,VEGGGAVV,no binding
8,FRTKDDVY chain 1 E46K,no binding
9,DRAGDAAV,no binding
10,FRARSAAV,binds
11,SEARSAAV,no binding
12,FREGGSGD,no binding
13,FAAGGSGD,no binding
14,FRKGGSGD,binds
15,FRAGGSGD,binds
16,VGETSYVD,no binding
17,SKAKGSGA,binds
18,SKAGGAGA,binds
19,SKAKGFGV,no binding
20,SKERGDGA,no binding
21,SKTKSSGA,no binding
22,SKAKGSGV,binds
23,SKRKSSGA,no binding
24,SAAGGAGA chain 1 L45S,no binding

row,Variant,antigen binding call
1,SKTRGAGV,no binding
2,SKKRGSGA,binds
3,SGEEGSGA,no binding
4,SKAGGVGA,no binding
5,VAATADAV,no binding
6,VAGTSDGA,no binding
7,DATGGFGV,no binding
8,DAGEGFVA,no binding
9,VEEEAFAV,no binding
10,VTGEDSLV,no binding
11,VETGNSGA,no binding
12,YRERGAGF,binds
13,YRERGAAF,binds
14,DRGRDDAA,no binding
15,DAKEGDLV,no binding
16,YRTKASLD,binds
17,YRAKGSLD,binds
18,YREKGSLD,binds
19,YRTGGSLD,binds
20,DATGGSLD,no binding
21,DTREGDVA,no binding
22,STAESDGA,no binding
23,VGEGGDAY,no binding
24,VAEKGFLV,no binding

row,Variant,antigen binding call
1,SRRETFVF,no binding
2,DGGTNDVA,no binding
3,VAGTDAGD,no binding
4,FKGRGSLY,binds
5,FKGRGSGY,binds
6,FKGEGSLY,no binding
7,VKGRASGY,no binding
8,YTRGASGA,no binding
9,YKRGASVA,binds
10,YTRGAALA,no binding
11,YTRGADVA,no binding
12,YTRGAAVA,no binding
13,YKRGASLA,binds
14,YRTAGAAD,binds
15,YRTAGAGD,binds
16,YRTAGSSD,binds
17,YRTAGSGD,binds
18,VATGDDGV,no binding
19,STAESSSF,no binding
20,DKTGNDVA,no binding
21,DRAGDDVY,no binding
22,YTGTSAVA,no binding
23,VAGRGSAA,no binding
24,VKGRGSAA,binds

row,Variant,antigen binding call
1,SEGRGDAA,no binding
2,VKGRADAA,no binding
3,SAGRGSAA,no binding
4,SKGRGSAA,binds
5,VEGGGDGD,no binding
6,VRRANFLD,no binding
7,VRGGGFGV,no binding
8,VRGRGFLD,binds
9,AAGRGFLD,no binding
10,VRGGGFGD,binds
11,DRGGDDVV,no binding
12,YRARSAGY,binds
13,YRTKGAVY,binds
14,SEARSAVY,no binding
15,DREEGAVY,no binding
16,YRTRSAVY,binds
17,YRARSAVY,binds
18,SEREADWF,no binding
19,VAGTGDWF,no binding
20,AETKGDGA,no binding
21,DGGRSAVF,no binding
22,FRRGSALA,binds
23,DRRGDAVA,no binding
24,FRRGSAVA,binds

row,Variant,antigen binding call
1,FRRGDAVA,binds
2,ARRGSDLA,no binding
3,FRRTDFVA,no binding
4,FREGSAVA,no binding
5,DGGTNDGA,no binding
6,DAAGADWY,no binding
7,YRKGGSWS,binds
8,DRKGGDWS,no binding
9,YRARGSWS,binds
10,YRGRSSWS,binds
11,AAAGGSWS,no binding
12,YRAAGSWS,binds
13,VRTEDSWS,no binding
14,VAEKGDGA,no binding
15,YAEGGYGV chain 1 V68I,no binding
16,DTTGSDWY,no binding
17,VEGGGDVA,no binding
18,SEARSDWF,no binding
19,VAGTGDAA,no binding
20,SATTDSVD,no binding
21,YRAEGAWS,binds
22,VRARGDVS,binds
23,YRKKTDWS,no binding
24,VEKGGDVS,no binding

row,Variant,antigen binding call
1,YRARSAWS,binds
2,SEARSAWS,no binding
3,SEARSSWS,no binding
4,VRAGGDVF,no binding
5,YRARSSWS,binds
6,FAEGDDVA,no binding
7,ATTGGDGV,no binding
8,VGGTGSGY,no binding
9,VTEGGDVY,no binding
10,VEKGGDAA,no binding
11,VTERDDAV,no binding
12,YRARGAAS,binds
13,YRARGSVS,binds
14,YRARGAVS,binds
15,VAATADSS,binds
16,DAATADSS,no binding
17,YAATADSS,no binding
18,YAEESDGS,no binding
